Data taken from paper PMC4336329 (PLoS ONE, 2015).
Hit rate of the full screen: of about 310,000 compounds, about 14,000 (4.5%) showed an effect of 50% or more. Effects have a minus sign here. Many of the other results were omitted from the sample, so strong results are more common in it than they were.

Target: human ether-à-go-go-related gene (hERG) potassium channel (human, UniProt Q12809)
Assay: primary screen, population patch clamp on CHO cells stably expressing hERG; higher = less effect of the substance
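Further: peak tail current of the secondary pulse compared with the same well before compound.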

human ether-à-go-go-related gene (hERG) potassium channel, sequence (Q12809 whole entry, looked up): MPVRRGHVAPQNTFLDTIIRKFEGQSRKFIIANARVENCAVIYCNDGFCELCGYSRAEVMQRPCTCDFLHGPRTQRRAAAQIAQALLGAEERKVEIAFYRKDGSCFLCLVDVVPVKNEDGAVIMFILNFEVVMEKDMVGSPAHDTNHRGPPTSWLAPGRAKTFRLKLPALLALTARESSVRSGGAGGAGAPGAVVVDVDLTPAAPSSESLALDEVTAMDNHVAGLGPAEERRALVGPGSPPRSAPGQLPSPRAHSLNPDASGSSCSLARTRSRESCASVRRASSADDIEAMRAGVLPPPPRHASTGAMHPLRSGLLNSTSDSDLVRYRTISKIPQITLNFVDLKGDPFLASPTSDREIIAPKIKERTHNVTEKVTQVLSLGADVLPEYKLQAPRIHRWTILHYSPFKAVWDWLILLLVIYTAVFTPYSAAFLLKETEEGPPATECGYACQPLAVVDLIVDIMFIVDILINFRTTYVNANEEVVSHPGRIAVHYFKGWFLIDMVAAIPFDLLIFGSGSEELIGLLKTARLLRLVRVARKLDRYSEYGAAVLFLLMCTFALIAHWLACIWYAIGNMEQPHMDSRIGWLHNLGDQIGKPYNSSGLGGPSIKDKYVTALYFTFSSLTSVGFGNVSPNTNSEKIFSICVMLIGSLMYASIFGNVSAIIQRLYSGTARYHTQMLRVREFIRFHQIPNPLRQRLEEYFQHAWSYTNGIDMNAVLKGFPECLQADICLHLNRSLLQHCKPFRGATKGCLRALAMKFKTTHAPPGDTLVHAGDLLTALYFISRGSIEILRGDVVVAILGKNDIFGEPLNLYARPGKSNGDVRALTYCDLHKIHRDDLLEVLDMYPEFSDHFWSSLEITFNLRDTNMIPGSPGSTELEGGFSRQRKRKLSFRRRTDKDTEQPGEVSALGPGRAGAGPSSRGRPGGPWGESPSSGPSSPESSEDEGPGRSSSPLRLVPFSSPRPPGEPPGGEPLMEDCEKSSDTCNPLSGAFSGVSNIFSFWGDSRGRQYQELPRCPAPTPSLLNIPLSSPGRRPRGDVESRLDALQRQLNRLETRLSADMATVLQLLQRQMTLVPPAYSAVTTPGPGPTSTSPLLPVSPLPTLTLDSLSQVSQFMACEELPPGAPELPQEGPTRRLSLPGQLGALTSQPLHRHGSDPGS

Structure (SMILES) | hERG current change (%, negative = inhibition) at 10uM [%]
CCC(C)[C@H](NC(=O)NCc1ccccc1Cl)C(=O)OC (some centres unmarked) | 12
COc1ccc(NC(=S)NC(=O)C2CCC2)cc1 | 7.29
Cc1ccc2nc3c(cc(C(=O)NCCCn4ccnc4)n3C)c(=O)n2c1 | -34.1
Cc1nnn(-c2nonc2N)c1C(=O)N/N=C/c1cccc2ccccc12 | -7.26
COc1cccc(CNCCNC(=O)c2nonc2N)c1.Cl | 9.27
CCn1cc(/C=C(/C#N)S(=O)(=O)c2ccccc2)cn1 | -8.15
Cn1c(=O)n(C)c2cc([N+](=O)[O-])c(N3CCN(C(=O)C(C)(C)C)CC3)cc21 | -8.56
COc1ccc(OCCn2c(=O)sc3ccccc32)cc1 | -8.81
CCOC(=O)c1ccc(NC(=S)N(CCCN2CCCC(C)C2)Cc2ccco2)cc1 (centres unmarked) | -70.9
O=C(CCCC1=NS(=O)(=O)c2ccccc2N1)N1CCN(c2ccc(Cl)cc2)CC1 | -61.1
COc1ccc(Cl)cc1NC(=S)N1CCC(c2ccc(C)cc2)C1 (centres unmarked) | -1.95
O=C(NCC(O)c1ccccc1)c1ccc(Cl)c(S(=O)(=O)N2CCCC2)c1 (centres unmarked) | -0.367
CCCC(=O)N1CCN(c2ccc([N+](=O)[O-])cc2Cl)CC1 | -52.2
COc1ccc(/C(N)=N/OC(=O)c2ccc([N+](=O)[O-])c(C)c2)cc1OC | -16.5
CCn1c(=N)n(CC(O)COc2ccc(C)cc2)c2ccccc21.Cl (centres unmarked) | -70
Cc1ccc(NC(=S)N/N=C/c2ccc([N+](=O)[O-])s2)cc1 | -3.04
CC1(C)CC2(CCO1)OC(=O)CC2C(=O)Nc1ccccc1Cl (centres unmarked) | 1.54
Br.N=C1CCCN1CC(=O)c1ccc(Cl)cc1 | 1.8
COC(=O)C1=C(c2ccccc2)C[C@@H]2CC[C@H]1N2C(=O)N1CCCCC1 | -4.4
CC(C)C(NC(=O)c1ccco1)C(=O)NCC(c1ccco1)N1CCCCC1 (centres unmarked) | 20
COc1ccc(C(=O)N/C(=C\c2cccc([N+](=O)[O-])c2)C(=O)Nc2cccc(C(=O)O)c2)cc1 | 5.3
O=C(NCc1cccnc1)c1ccc(-c2cc3ccccc3oc2=O)cc1 | 4.65
O=C(CN(C(=O)CCC(=O)Nc1ccccn1)c1ccc2c(c1)OCO2)NCc1ccc(F)cc1 | 9.42
Oc1ccc(Br)cc1CN1CCCCCCC1 | -47.6
COc1ccc2nc(NC(=O)CSc3nnc4n3C(C)(C)Cc3ccccc3-4)sc2c1 | 0.248
CC1CCN(S(=O)(=O)c2cc([N+](=O)[O-])ccc2Cl)CC1 | -24
CCN1CCN(Cc2oc(CO)cc(=O)c2O)CC1 | -4.6

Structure (SMILES) | hERG current change (%, negative = inhibition) at 10uM [%]
COc1ccc(S(=O)(=O)NCC(c2ccco2)N2CCOCC2)cc1 (centres unmarked) | -19.1
CCC(C)NC(=O)c1ccccc1NC(=O)/C(=C/c1ccc(OC)cc1)c1ccccc1 (centres unmarked) | 3.99
Cc1ccc2cc(CN(CCN(C)C)C(=S)Nc3ccccc3)c(=O)[nH]c2c1C | -49.9
COc1ccc(C(=O)N/C(=C/c2cccs2)C(=O)NCCCn2ccnc2)cc1OC | -7.14
O=C(N1CCCCCC1)N1CCN(S(=O)(=O)c2ccccc2)CC1 | -11.9
CC1=C/C(=N\NC(=O)c2ccccc2)CC1 | -53.1
Cc1ccsc1C(=O)NNC(=O)COc1ccccc1Cl | 16.9
CCc1nnc(NC(=O)CSc2nnc(-c3ccco3)n2CCOC)s1 | 9.29
CCOc1ccccc1NC(=O)NC1CC2CCCC(C1)N2Cc1nnnn1CCc1ccccc1 (centres unmarked) | -5.67
c1ccc(CCNCCOc2ccccc2)cc1 | -0.101
CN(CC(CC(=O)Nc1nncs1)c1ccccc1)S(=O)(=O)c1ccc(Br)cc1 (centres unmarked) | -55.4
Cc1cc(S(=O)(=O)Nc2ccc(N(C)C)cc2)c(C)s1 | 0.71
CN(O)/C=c1/ccc2c(n1)C(=O)C=CC=2 | -8.33
COC(=O)C(O)(c1ccc(NC(=O)c2ccco2)c(OC)c1)C(F)(F)F (centres unmarked) | -6.24
O=C(NCC(=O)N1CCOCC1)OCc1ccccc1 | -30.8
Cc1ccc2c(c1)C(c1ccccc1)N(C(=O)c1cccc([N+](=O)[O-])c1)CC(=O)N2 (centres unmarked) | -55.6
COc1ccc(NC(=O)CN2CCC(NC(=O)c3ccc(OC)cc3)CC2)cc1 | -51.1
O=C(Nc1cccnc1)c1cnn2c(C(F)F)cc(C3CC3)nc12 | -57.6
Cc1cc2c(c(=O)n1CCN(C)C)C(c1ccncc1)C(C#N)=C(N)O2 (centres unmarked) | 19.6
O=C(CCCN1C(=O)c2ccccc2C1=O)N1CCC(c2ccccc2)C1 (centres unmarked) | -58.6
CC(C)(C)n1cnc2cc(NC(=O)c3ccccc3)ccc21 | -9.28
Cc1cc(O)c2c(CN3CCN(Cc4ccccc4)CC3)cc(=O)oc2c1 | -13.1
COc1cc(NC(=O)CSCc2ccccc2)c(C(=O)O)cc1OC | 11.2
CC1(C)Cc2ccccc2-c2nnc(SCC(=O)Nc3ccc4c(c3)OCO4)n21 | -63.2
CCn1cc(CN2CCC(n3nccc3NC(=O)c3ccccc3C)CC2)c(C)n1 | -37.9
CN(C)CCCN(C(=O)/C=C/c1cccs1)c1nc2ccc(F)cc2s1.Cl | -41
